Test results from ChEMBL document CHEMBL3433997, “St. Jude Leishmania screening dataset” (2016).

Key:
Assay type in all cases: functional
[1] = target: Solute carrier family 2, facilitated glucose transporter member 1 (Homo sapiens) (UniProt P11166); experiment: ST_JUDE_LEISH: Cytotoxicity at 2uM final concentration against transgenic Leishmania Mexicana promastigotes LmGLUT1 that are glucose transport deficient and complemented with the human glucose transporter GLUT1. Activity is measured by DNA content using SYBR green in vitro
Chain of Solute carrier family 2, facilitated glucose transporter member 1 (Homo sapiens) (P11166 whole entry): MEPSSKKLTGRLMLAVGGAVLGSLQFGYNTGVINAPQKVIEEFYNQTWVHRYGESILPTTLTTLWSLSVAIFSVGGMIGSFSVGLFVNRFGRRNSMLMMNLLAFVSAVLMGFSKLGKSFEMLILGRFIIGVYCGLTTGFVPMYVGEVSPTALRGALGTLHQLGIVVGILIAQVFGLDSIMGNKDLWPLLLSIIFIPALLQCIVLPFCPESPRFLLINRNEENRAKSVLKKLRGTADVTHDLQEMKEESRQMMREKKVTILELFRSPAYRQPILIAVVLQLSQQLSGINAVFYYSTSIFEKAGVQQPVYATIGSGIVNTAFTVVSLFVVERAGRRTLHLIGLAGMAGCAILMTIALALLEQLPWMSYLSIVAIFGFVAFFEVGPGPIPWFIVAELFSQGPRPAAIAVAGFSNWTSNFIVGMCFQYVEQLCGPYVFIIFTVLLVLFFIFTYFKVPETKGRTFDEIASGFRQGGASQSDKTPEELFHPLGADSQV

[2] = target: Hexose transporter 1 (Plasmodium falciparum) (UniProt O97467); experiment: ST_JUDE_LEISH: Cytotoxicity at 2uM final concentration against transgenic Leishmania Mexicana promastigotes LmPfHT that are glucose transport deficient and complemented with the Plasmodium falciparum hexose transporter. Activity is measured by DNA content using SYBR green in vitro
[3] = target: Glucose transporter (Leishmania mexicana) (UniProt O61059); experiment: ST_JUDE_LEISH: Cytotoxicity at 2uM final concentration against transgenic Leishmania Mexicana promastigotes LmGT2 that are glucose transport deficient and complemented with the L. Mexicana glucose transporter 2. Activity is measured by DNA content using SYBR green in vitro

Row | SMILES | inhibition [1] | inhibition [2] | inhibition [3]
1 | CN1CC[C@@H](Oc2cc(C(=O)NCc3ccc(Cl)c(Cl)c3)ccc2C(F)(F)F)C1 | -0.85% | -1.04% | 0.48%
2 | CCn1c(Sc2ccc(C#N)c([N+](=O)[O-])c2)nnc1-c1cc(OC)cc(OC)c1 | 1.62% | 0.59% | -0.03%
3 | O=c1[nH]c2c(cc1CNC1CCCCC1)c(-c1cccc(F)c1)nn2-c1ccccc1 | 1.69% | 0.38% | -3.71%
4 | O=C(Nc1ccc(N2CCCCC2)c(Cl)c1)c1ccco1 | 0.11% | 0.86% | -1.58%
5 | O=C(Cn1c(CCc2cccc(F)c2F)cc(=O)c2cccnc21)N(CCn1ccnc1)Cc1ccc(-c2ccc(C(F)(F)F)cc2)cc1 | -0.44% | 1.8% | -1.45%
6 | C[C@H](NC(=O)[C@H](CCCCNC(=O)OC(C)(C)C)NC(=O)OC(C)(C)c1ccc(-c2ccccc2)cc1)C(=O)OCc1ccccc1 | 3.8% | 3.27% | 1.84%
7 | OC(CNCCCCCCNCC(O)c1ccc(Cl)c(Cl)c1)c1ccc(Cl)c(Cl)c1 (stereo unspecified) | 3.81% | 4.69% | 3.55%
8 | CCN(CC)CCN(Cc1ccc(-c2ccc(C(F)(F)F)cc2)cc1)C(=O)c1c[nH]c2ccc(Br)cc12 | 1.48% | 1.01% | 2.1%
9 | Cc1cccc(-c2nc(Nc3ccncc3)c3ccc([N+](=O)[O-])cc3n2)n1 | 5.77% | 7.55% | 3.86%
10 | CCN1CCN(Cc2c(O)ccc3c(=O)c(Oc4cc(C)cc(C)c4)c(C(F)(F)F)oc23)CC1 | 75.7% | 73.3% | 54.5%
11 | O=C(Nc1ccc(-c2ccccc2)cc1)Nc1cccc(Cn2nc(Cl)c(N3CCCNCC3)cc2=O)c1 | 3.71% | 0.49% | 0.24%
12 | COc1cc2nc(N3CCC(CNC(=O)c4ccc(NC(=O)c5ccc(Cl)cc5)cc4)CC3)nc(N)c2cc1OC | 0.04% | 0.98% | 0.86%
13 | CCc1cc(-c2n[nH]c(C(F)(F)F)c2-c2ccccc2)c(O)cc1OC | 2.03% | 1.54% | 2.44%
14 | CO/C(=C\C=C\c1cc2cc(Cl)c(Cl)cc2[nH]1)C(=O)NCCCN1CCN(c2ccc(OC)cc2)CC1 | 2.11% | 2.47% | 1.28%
15 | COc1cc2nc(Nc3ccc(N4CCOCC4)cc3)nc(N)c2cc1OC | 0.99% | 2.3% | -0.6%
16 | Cc1cc(=NN=Cc2ccc(F)cc2)c2ccc(F)cc2[nH]1 | 0.14% | 0.15% | -0.46%
17 | O=C(Nc1ccc(Oc2ccc(OC(F)(F)F)cc2)cc1)c1ccco1 | 2.92% | 1.49% | -0.53%
